Test results reported in the supplement of paper PMC10338343.
± gives the standard deviation.

Tested on: EfPiwi piRISC loaded with L1MC piRNA (26 nt)
Experiment: pre-steady-state target cleavage rate (min^-1); auxiliary factor: none (no Gtsf1); guide: L1MC piRNA 5'p-UAACUAAAUACUAUGCAAGCUGUAGG; higher = faster piRNA-guided slicing of the target
Procedure, shortened: (§1)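 At 33 °C in HEPES–potassium acetate buffer, a transcribed, DNA-blocked target RNA library […] was exposed for 0–8 or 0–960 min to 1 nM active affinity-purified piRISC carrying a single synthetic guide, with or without 500 nM GTSF1 partner protein. Uncleaved targets were sequenced and normalised to depth and to weakly complementary targets. With three trials pooled and k3 capped at 0.0001 min^-1, a burst-and-steady-state fit produced the pre-steady-state cleavage rate.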

Sequence	pre-steady-state target cleavage rate
UCCUGGAUGUCGAAGCAUACUAAUUAGUUA	< 0.0001
UCCUGGAUGUCGAAGAAUAGUAUUUAGUUA	< 0.0001
UCCUGGAUGUCGAUGCAUCAGUAUUUAGUUA	< 0.0001
UCCUGGAUGUCGAACGAUAGUAUUUAGUUU [g2:g14:cont:t1U]	< 0.0001

Tested on: EfPiwi piRISC loaded with piRNA #1 (26 nt)
Experiment: pre-steady-state target cleavage rate (min^-1); auxiliary factor: 500 nM Ephydatia muelleri Gtsf1; guide: piRNA #1 5'p-UGAGGUAGUAGGUUGUAUAGUAUCCA; MIWI and MILI are mouse PIWI proteins and EfPiwi is from a freshwater sponge; tags in brackets are library labels; higher = faster piRNA-guided slicing of the target
Procedure, shortened: as §1

Sequence	pre-steady-state target cleavage rate
GGAGAGGGAUACUAUACAACCUACUACCUCA	0.0946 ± 0.037
GGAGUGGAUACUAUACAACGAUCUACCUCA	0.00198 ± 0.0014
GGAGUGGAUACUAUACAACCUACUAGGAGA [g6:g26:cont:t1A]	0.00291 ± 0.0023
GGAGUCGAAACUAUACAACCUACUACCUCA	0.0604 ± 0.021
GGAGUGGAUACUAUACAAGCUAGUACCUCA	0.00287 ± 0.0014
GGAGAGGAUACUAUACAACCAACAACCUCA	0.00224 ± 0.0022
GGAGACCUAACUAUACAACGUAGUACCUCA	0.00322 ± 0.0027
GGAGAGGUAUCUAUACAACCUACUACCUCA	0.0113 ± 0.0061
GGAGACCUUACUAUACAGCCUACUACCUCA	0.068 ± 0.028
GGAGACCUAACUAUACACCUACUACCUCA	0.00586 ± 0.0042
GGAGACCUAACUAUACAACCUUCUACCUGA	0.00465 ± 0.0036
GGAGACCUAACUAUACAACCAACUACCUCA	0.00331 ± 0.0023
GGAGACCUAUGAUAUGUACCUACUAUCCUCA	< 0.0001
GGAGAGGAUACUAUACAACCUACUAGCUGA	0.00408 ± 0.002
GGAGACCAAACUAUACAACCUACUACCUGA	0.00429 ± 0.0028
GGAGUGGAUACUAUACAACCUCACUACCUCA	0.00417 ± 0.0022
GGAGAGGAUACUAUACUAACCUACUACCUCA	0.0128 ± 0.007
GGAGACCAUACUAUACAAUCCUACUACCUCA	0.00501 ± 0.0032

Sequence	pre-steady-state target cleavage rate
GGAGACGAUACUAUACGAACCUACUACCUCA	0.00658 ± 0.0033
GGAGACGAUACUAUACAACCUACUACCUGCA	0.00933 ± 0.0034
GGAGACCAUACUAUACUAACCUACUACCUCA	0.0042 ± 0.0031
GGAGACCUUACUAUACAACCUUCUACCUGA	0.00341 ± 0.0028
GGAGACCAUACUAUACAACCUAGUAGCUCA	0.00225 ± 0.0017
GGAGACCUAUGAAUAGAACCUUCUACCUCA	< 0.0001
GGAGACCAUACUAUACAACCAACUAGCUCA	0.0061 ± 0.0043
GGAGACCUUACUAUACAACCCUACUACCUCA	0.00411 ± 0.0037
GGAGACGAUACUAUACAACCUAGAACCUCA	0.00278 ± 0.0012
GGAGACCAUACUUUACAACCUAGUACCUCA	0.00535 ± 0.0043
GGAGACCUAUGUAUACAACCUACUGACCUCA	< 0.0001
GGAGUGGAUACUAUACAACCAUGUACCUCA	0.00412 ± 0.0026
GGAGAGGAUACUAUACAACCAACUAGCUCA	0.00313 ± 0.0016
GGAGAGGAUACUAUACAAUCCUACUACCUCA	0.00878 ± 0.0059
GGAGAGGAUACUAUACAACCUUCUACGUCA	0.00356 ± 0.0021
GGAGACCUUCACUAUACAACCUACUACCUCA	0.00775 ± 0.0054
GGAGUGGAUACUAUAUAACCUACUACCUCA	0.117 ± 0.045
GGAGUGGAUACUAUACUACCUACUAGCUCA	0.0027 ± 0.0021
